# Experimental data reported in ChEMBL document CHEMBL4513146, “CO-ADD screening of Karazin Kharkiv National University (Ukraine) compounds”.
# Measured potencies and affinities stand elsewhere.
# How the values were obtained:
# Klebsiella pneumoniae = settings: Concentration 32 ug.mL-1;; ASSAY_TEST Inhibition of Bacterial Growth; detection method Absorption (OD600); MEDIA CAMHB; plate type 384well; NBS; CORNING #3640; time 18 hr
# Candida albicans = settings: Concentration 32 ug.mL-1; ASSAY_TEST Inhibition of Fungal Growth; detection method Absorption (OD530)
# Cryptococcus neoformans = settings: Concentration 32 ug.mL-1; ASSAY_TEST Inhibition of Fungal Growth; detection method Resazurin; Absorption (OD600-OD570); plate type 384well; NBS; CORNING #3640
SMILES,Inhibition (Klebsiella pneumoniae) [%],Inhibition (Candida albicans) [%],Inhibition (Cryptococcus neoformans) [%]
COc1ccc(N(Cc2ccc(Cl)cc2)S(=O)(=O)c2ccc3nncn3c2)cc1,10.04,4.11,-7.19
CC(=O)Nc1ccc(NC(=O)CSc2nc3ccccc3n3cnnc23)cc1,2.19,32.46,-15.75
Cc1ccc(C)c(NC(=O)Cn2nc3ccc(-c4ccccc4)nn3c2=O)c1,5.6,1.64,-11.25
COc1ccc(CNC(=O)CCc2nnc3ccc(-c4ccccc4)nn23)cc1OC,15.01,-1.16,-12.03
Cc1ccc(NC(=O)Cn2nc3c4c5c(sc4ncn3c2=O)CCCC5)c(Cl)c1,3.19,9.32,-16.36
Cc1nnc2c(=O)n(CC(=O)NC3CCCC3)c3ccccc3n12,6.01,0.18,-17.78
CCOC(=O)c1ccc(NC(=O)Cn2nc3c4cc(-c5ccc(Cl)cc5)nn4ccn3c2=O)cc1,8.16,4.56,-16.17
COC(=O)c1ccc(NC(=O)Cn2nc3c4cc(-c5ccc(OC)cc5)nn4ccn3c2=O)cc1,9.58,0.9,-33.46
Cc1ccc(-c2nc(CSc3nc4ccccc4n4c(C(C)C)nnc34)c(C)o2)cc1,3.51,2.71,-13.81
O=C(Cn1nc2ccc(SCc3ccc(Cl)cc3)nn2c1=O)NC1CCCCC1,3.63,3.05,-27.33
Cc1cccc(NC(=O)CSc2nnc3ccc(C(=O)Nc4cccc(F)c4)cn23)c1,11.26,1.08,-17.48
CCCCN(CC)c1ccc2nnc(CCc3nc(-c4ccc(Br)cc4)no3)n2n1,10.38,6.33,-10.77
Cc1ccc(NC(=O)Cn2nc3c4cc(-c5ccc(C)c(C)c5)nn4ccn3c2=O)c(Cl)c1,13.54,-1.09,-13
COc1ccc(NC(=O)Cn2nc3c4cc(-c5ccc(C)cc5)nn4ccn3c2=O)cc1Cl,-5.12,9.96,-15.26
O=C(Cn1nc2nc(Nc3ccc(F)cc3)ccn2c1=O)N1CCCc2ccccc21,14.82,2.56,-7.45
COc1ccc(NC(=O)Cn2nc3c(N4CCCC(C)C4)nccn3c2=O)cc1OC (centres undefined),-1.27,-0.12,-7.35
COc1ccc(C(=O)CSc2nnc3c(=O)n(-c4cccc(OC)c4)ccn23)cc1,12.72,5.69,-12.42
O=C(Cn1nc2c(Oc3ccccc3)nccn2c1=O)Nc1ccc2c(c1)OCO2,4.55,2.95,-10
O=C1CCCN1c1ccc(Cn2nc3ccc(-c4ccccc4)nn3c2=O)cc1,10.51,-0.02,-12.26
Cc1ccc(NC(=O)Cn2nc3c(N4CC(C)CC(C)C4)nccn3c2=O)c(F)c1 (centres undefined),10.72,3.58,-9.98
COc1ccc(-n2ccn3c(SCC(=O)N4CCN(c5ccccc5F)CC4)nnc3c2=O)cc1,15.6,2.59,-14.55
CCc1ccc(N(Cc2ccccc2Cl)S(=O)(=O)c2cccn3c(C)nnc23)cc1,4.84,5.69,-4.25
COc1ccc(N(Cc2cccc(Cl)c2)S(=O)(=O)c2ccc3nncn3c2)cc1,12.52,3.54,-3.69
N#Cc1cccc(Cn2nc3ccc(S(=O)(=O)N4CCCCCC4)cn3c2=O)c1,8.88,-0.26,-9.97
COc1ccccc1-n1ccn2c(SCC(=O)Nc3ccc4c(c3)OCO4)nnc2c1=O,8.58,4.47,-4.47
Cc1cc(C)cc(Nc2nc(C)cc3nn(CC(=O)Nc4ccccc4)c(=O)n23)c1,9.53,4.6,-8.58
CCc1ccc(NC(=O)Cn2c(=O)c3nnc(C(C)C)n3c3ccccc32)cc1,8.25,26.99,-22.84
O=C(CSc1nnc2c(=O)n(-c3ccccc3)ccn12)Nc1ccc(Cl)cc1,8.54,0.98,-17.38
